Assay results reported in the supplement of paper PMC10849652.
Targets with a hit are over-represented here; the source holds about 8,800 in all. About 0.5% of all pairs of compound and target were hits.

Columns and labels:
Assay in all cases: log2 fold change, soluble protein after heating vs DMSO (PISA); higher = thermal stabilisation; K562 lysate, 10 uM; active = over 0.2 and 3.5 SD of the protein, either way, in both replicates (recomputed)
[1] = compound: C#Cc1cccc(Nc2ncnc3cc(OCCOC)c(OCCOC)cc23)c1 [erlotinib]
In short: (§1)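 Log-two fold change in thermal stability relative to solvent controls is reported from duplicates. For each sample, crude K562 extract from dounce-homogenised pellets in PBS pH 7.4 with 1 mM MgCl2, at 1 mg/mL protein, was treated with 10 μM compound for 30 min. Aliquots heated for 3 min across 48°C-58°C were pooled, brought to 0.5% NP-40 at 4°C and cleared at 21,000xg for 90 min. The supernatant was quantified by TMTpro 16plex LC-MS/MS with channel sums equalised.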

[2] = compound: C/C(=N\NC(=O)C1=CC(=CC=C1)S(=O)(=O)N2CCOCC2)/C3=C(C=CC(=C3)Cl)O
In short: as §1

[3] = compound: C1=CC(=CC=C1C2=NC3=C(N2)C=C(C=C3)C(=O)N)OC4=CC=C(C=C4)Cl
In short: as §1

[4] = compound: C1=CC2=C(C=CC(=C2)/C=C\3/C(=O)NC(=NCC4=CC=CS4)S3)N=C1
In short: as §1

[5] = compound: C1=CC2=NC=CN=C2C=C1/C=C/3\C(=O)NC(=O)S3
In short: as §1

[6] = compound: C1=CC=C(C=C1)C2=NC(=C(N2)C3=CC=NC=C3)C4=CC(=C(C=C4)Cl)O
In short: as §1

[7] = compound: C1=CC=C2C(=C1)C3=NNC4=CC=CC(=C43)C2=O
In short: as §1

[8] = compound: C1CCN(C1)C(=O)NC2=CC=CC(=C2)NC3=NC=C(C(=N3)NCCC4=CN=CN4)Br
In short: as §1

[9] = compound: C1CN(CCC1(CC2=CC=C(C=C2)Cl)N)C3=NC=NC4=C3C=CN4
In short: as §1

[10] = compound: C1COCCN1CCN2C3=CC=CC=C3N=C2NC(=O)C4=CC(=CC=C4)[N+](=O)[O-] [IRAK-1-4 Inhibitor I]
In short: as §1

Measured: log2 fold change

ZC3H11A (UniProt O75152)
inactive: [1] 0.021 | [2] -0.048 | [3] -0.027 | [4] 0.004 | [5] -0.048 | [6] 0.029 | [7] -0.02 | [8] -0.011 | [9] -0.003 | [10] -0.012

VTN (UniProt P04004)
Chain of UniProt P04004 (P04004 whole entry, looked up): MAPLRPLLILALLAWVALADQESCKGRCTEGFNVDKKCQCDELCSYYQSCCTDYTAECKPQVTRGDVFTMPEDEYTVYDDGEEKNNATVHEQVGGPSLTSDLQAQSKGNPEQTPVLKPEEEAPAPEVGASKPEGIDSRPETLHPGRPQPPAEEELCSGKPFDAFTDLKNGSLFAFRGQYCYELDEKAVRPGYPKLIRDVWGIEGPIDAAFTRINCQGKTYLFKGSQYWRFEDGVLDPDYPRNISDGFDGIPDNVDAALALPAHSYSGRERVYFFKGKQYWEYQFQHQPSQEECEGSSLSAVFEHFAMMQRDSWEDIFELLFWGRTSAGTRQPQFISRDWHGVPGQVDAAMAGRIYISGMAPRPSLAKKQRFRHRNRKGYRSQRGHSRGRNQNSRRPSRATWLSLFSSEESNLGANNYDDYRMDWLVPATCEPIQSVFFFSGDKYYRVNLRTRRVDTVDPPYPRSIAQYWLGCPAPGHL
inactive: [1] -0.065 | [2] -0.006 | [3] 0.003 | [4] -0.033 | [5] 0.107 | [6] -0.096 | [7] -0.129 | [8] -0.065 | [9] -0.042 | [10] 0.043

USP34 (UniProt Q70CQ2)
inactive: [1] 0.043 | [2] 0.018 | [3] -0.039 | [4] 0.029 | [5] -0.008 | [6] 0.012 | [7] -0.002 | [8] 0.003 | [9] 0.003 | [10] -0.001

VPS35L (UniProt Q7Z3J2)
inactive: [1] 0.005 | [2] -0.016 | [3] -0.028 | [4] -0.001 | [5] 0.002 | [6] 0.006 | [7] -0.038 | [8] -0.028 | [9] 0.006 | [10] 0.04

ZC3HC1 (UniProt Q86WB0)
inactive: [1] 0.011 | [2] -0.123 | [3] -0.006 | [4] 0.005 | [5] -0.009 | [6] 0.007 | [7] 0.009 | [8] 0.011 | [9] 0.018 | [10] -0.003

VPS28 (UniProt Q9UK41)
inactive: [1] 0.707 | [2] -0.039 | [3] 0.004 | [4] -0.005 | [5] 0.041 | [6] 0.028 | [7] -0.036 | [8] -0.006 | [9] -0.018 | [10] -0.036

WEE1 (UniProt P30291)
inactive: [1] 0.079 | [2] -0.014 | [3] -0.091 | [4] -0.051 | [5] 0.019 | [6] 0.01 | [7] -0.006 | [8] -0.07 | [9] 0.021 | [10] 0.056

UQCRC2 (UniProt P22695)
Chain of UniProt P22695 (P22695 whole entry, looked up): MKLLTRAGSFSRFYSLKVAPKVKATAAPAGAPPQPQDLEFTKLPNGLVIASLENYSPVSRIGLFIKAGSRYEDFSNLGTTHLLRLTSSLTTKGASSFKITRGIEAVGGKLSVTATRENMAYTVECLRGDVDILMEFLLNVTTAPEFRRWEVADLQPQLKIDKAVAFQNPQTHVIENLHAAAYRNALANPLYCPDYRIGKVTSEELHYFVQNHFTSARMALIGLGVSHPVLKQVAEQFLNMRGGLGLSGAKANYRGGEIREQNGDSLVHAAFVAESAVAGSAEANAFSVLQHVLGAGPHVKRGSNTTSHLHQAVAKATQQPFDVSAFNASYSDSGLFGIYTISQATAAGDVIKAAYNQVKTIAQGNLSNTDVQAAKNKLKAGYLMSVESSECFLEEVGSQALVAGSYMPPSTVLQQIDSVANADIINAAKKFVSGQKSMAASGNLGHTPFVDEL
inactive: [1] 0 | [2] -0.029 | [3] 0.006 | [4] -0.005 | [5] -0.019 | [6] 0.01 | [7] 0.013 | [8] -0.001 | [9] 0.019 | [10] 0.014

YME1L1 (UniProt Q96TA2)
Chain of UniProt Q96TA2 (Q96TA2 whole entry, looked up): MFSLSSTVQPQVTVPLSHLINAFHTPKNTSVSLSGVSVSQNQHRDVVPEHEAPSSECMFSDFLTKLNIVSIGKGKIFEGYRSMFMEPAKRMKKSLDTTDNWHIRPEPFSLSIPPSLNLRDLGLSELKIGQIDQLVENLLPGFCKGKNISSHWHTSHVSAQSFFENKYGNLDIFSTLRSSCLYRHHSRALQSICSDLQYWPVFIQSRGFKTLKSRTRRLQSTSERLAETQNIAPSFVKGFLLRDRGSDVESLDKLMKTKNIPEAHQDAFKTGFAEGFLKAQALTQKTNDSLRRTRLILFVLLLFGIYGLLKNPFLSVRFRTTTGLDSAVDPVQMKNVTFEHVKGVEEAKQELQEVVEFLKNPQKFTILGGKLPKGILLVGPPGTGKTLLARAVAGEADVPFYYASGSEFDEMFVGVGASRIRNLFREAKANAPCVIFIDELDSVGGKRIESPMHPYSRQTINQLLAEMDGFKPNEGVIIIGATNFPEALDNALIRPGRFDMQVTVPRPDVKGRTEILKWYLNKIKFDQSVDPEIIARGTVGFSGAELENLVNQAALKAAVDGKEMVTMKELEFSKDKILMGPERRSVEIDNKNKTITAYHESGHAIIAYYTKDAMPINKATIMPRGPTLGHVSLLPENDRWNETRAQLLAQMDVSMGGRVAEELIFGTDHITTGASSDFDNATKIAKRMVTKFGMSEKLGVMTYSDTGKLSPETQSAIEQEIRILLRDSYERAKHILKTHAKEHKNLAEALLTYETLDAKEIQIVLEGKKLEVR
inactive: [1] 0.018 | [2] -0.136 | [3] -0.029 | [4] 0.026 | [5] 0.053 | [6] 0 | [7] 0.011 | [8] -0.006 | [9] 0.041 | [10] 0.033

UNC45A (UniProt Q9H3U1)
inactive: [1] 0.016 | [2] 0.014 | [3] -0.039 | [4] -0.006 | [5] 0.001 | [6] -0.024 | [7] -0.037 | [8] -0.015 | [9] -0.002 | [10] -0.001

VARS (UniProt P26640)
inactive: [1] 0.031 | [2] 0.035 | [3] -0.031 | [4] 0.007 | [5] 0.03 | [6] 0.019 | [7] -0.035 | [8] 0.021 | [9] -0.002 | [10] 0.011

ZNF644 (UniProt Q9H582)
inactive: [1] 0.192 | [2] -0.085 | [3] 0.071 | [4] 0.075 | [5] 0.066 | [6] -0.115 | [7] -0.04 | [8] 0.036 | [9] -0.037 | [10] 0.035

UTP3 (UniProt Q9NQZ2)
Chain of UniProt Q9NQZ2 (Q9NQZ2 whole entry, looked up): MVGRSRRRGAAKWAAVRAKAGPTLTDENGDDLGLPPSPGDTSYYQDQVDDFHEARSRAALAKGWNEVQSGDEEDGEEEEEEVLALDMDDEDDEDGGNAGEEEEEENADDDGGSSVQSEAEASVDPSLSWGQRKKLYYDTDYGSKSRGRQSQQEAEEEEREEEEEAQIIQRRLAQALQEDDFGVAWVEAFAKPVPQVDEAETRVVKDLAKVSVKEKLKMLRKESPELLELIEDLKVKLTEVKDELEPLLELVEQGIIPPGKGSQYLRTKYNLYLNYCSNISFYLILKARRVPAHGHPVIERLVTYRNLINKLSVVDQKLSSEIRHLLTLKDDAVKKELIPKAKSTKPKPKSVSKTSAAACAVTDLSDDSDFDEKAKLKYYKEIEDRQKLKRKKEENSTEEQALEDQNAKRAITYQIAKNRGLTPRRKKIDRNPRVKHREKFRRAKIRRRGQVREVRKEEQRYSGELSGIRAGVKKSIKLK
inactive: [1] -0.051 | [2] -1.41 | [3] -0.088 | [4] -0.063 | [5] -0.039 | [6] -0.018 | [7] 0.021 | [8] -0.067 | [9] -0.09 | [10] -0.041

WDR24 (UniProt Q96S15)
inactive: [1] 0.023 | [2] 0.014 | [3] 0.029 | [4] -0.042 | [5] -0.018 | [6] 0.058 | [7] -0.012 | [8] -0.034 | [9] -0.007 | [10] 0.034

WIPI2 (UniProt Q9Y4P8)
inactive: [1] -0.006 | [2] -0.042 | [3] -0.009 | [4] 0.064 | [5] -0.037 | [6] -0.003 | [7] 0.035 | [8] -0.054 | [9] -0.047 | [10] 0.021

XPO5 (UniProt Q9HAV4)
Chain of UniProt Q9HAV4 (Q9HAV4 whole entry, looked up): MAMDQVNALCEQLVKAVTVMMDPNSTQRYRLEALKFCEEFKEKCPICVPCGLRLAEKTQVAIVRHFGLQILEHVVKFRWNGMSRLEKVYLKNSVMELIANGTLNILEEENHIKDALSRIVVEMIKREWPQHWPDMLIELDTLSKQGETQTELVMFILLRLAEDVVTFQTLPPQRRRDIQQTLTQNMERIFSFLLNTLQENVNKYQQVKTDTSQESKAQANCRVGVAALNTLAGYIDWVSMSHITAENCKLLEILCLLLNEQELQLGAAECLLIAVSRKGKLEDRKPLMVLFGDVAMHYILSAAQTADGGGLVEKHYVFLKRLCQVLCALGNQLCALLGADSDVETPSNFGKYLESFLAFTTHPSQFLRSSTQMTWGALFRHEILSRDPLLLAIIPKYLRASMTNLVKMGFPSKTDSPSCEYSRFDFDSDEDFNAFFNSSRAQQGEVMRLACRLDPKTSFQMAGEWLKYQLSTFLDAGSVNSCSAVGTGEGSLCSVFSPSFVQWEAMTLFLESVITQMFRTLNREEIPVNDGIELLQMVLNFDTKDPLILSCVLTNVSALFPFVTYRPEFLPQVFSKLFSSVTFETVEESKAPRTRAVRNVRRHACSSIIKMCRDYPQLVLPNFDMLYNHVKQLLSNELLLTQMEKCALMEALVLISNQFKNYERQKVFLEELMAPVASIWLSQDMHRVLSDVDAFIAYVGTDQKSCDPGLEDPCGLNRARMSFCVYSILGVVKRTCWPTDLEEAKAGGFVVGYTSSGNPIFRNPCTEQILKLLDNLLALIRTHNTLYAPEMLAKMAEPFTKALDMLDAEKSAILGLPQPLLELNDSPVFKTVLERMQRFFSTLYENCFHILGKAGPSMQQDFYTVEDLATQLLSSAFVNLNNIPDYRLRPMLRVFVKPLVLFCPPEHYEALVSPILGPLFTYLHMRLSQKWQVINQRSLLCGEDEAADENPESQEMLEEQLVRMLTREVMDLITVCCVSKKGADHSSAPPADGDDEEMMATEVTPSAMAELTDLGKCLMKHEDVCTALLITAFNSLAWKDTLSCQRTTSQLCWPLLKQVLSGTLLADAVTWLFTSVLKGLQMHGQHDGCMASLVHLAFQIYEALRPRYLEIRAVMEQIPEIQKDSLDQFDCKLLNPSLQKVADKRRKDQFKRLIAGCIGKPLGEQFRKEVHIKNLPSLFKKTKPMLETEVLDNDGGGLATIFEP
inactive: [1] 0.026 | [2] 0.024 | [3] -0.02 | [4] 0.005 | [5] 0 | [6] -0.003 | [7] -0.044 | [8] 0.008 | [9] 0.035 | [10] -0.015

ZDHHC18 (UniProt Q9NUE0)
inactive: [1] 0.265 | [2] -0.057 | [3] -0.371 | [4] -0.052 | [5] -0.135 | [6] 0.004 | [7] 0.038 | [8] -0.022 | [9] 0.075 | [10] 0.13

XPOT (UniProt O43592)
inactive: [1] 0.017 | [2] -0.013 | [3] -0.041 | [4] -0.003 | [5] 0.032 | [6] -0.011 | [7] -0.021 | [8] -0.004 | [9] 0.025 | [10] 0.016

USP48 (UniProt Q86UV5)
inactive: [1] 0.022 | [2] 0.001 | [3] -0.015 | [4] -0.051 | [5] 0.006 | [6] 0.001 | [7] 0.049 | [8] -0.033 | [9] 0.013 | [10] -0.026

VANGL1 (UniProt Q8TAA9)
inactive: [1] 0 | [2] -0.043 | [3] -0.088 | [4] 0.022 | [5] -0.149 | [6] -0.377 | [7] -0.01 | [8] -0.072 | [9] 0.004 | [10] 0.182

ZMYM2 (UniProt Q9UBW7)
Chain of UniProt Q9UBW7 (Q9UBW7 whole entry, looked up): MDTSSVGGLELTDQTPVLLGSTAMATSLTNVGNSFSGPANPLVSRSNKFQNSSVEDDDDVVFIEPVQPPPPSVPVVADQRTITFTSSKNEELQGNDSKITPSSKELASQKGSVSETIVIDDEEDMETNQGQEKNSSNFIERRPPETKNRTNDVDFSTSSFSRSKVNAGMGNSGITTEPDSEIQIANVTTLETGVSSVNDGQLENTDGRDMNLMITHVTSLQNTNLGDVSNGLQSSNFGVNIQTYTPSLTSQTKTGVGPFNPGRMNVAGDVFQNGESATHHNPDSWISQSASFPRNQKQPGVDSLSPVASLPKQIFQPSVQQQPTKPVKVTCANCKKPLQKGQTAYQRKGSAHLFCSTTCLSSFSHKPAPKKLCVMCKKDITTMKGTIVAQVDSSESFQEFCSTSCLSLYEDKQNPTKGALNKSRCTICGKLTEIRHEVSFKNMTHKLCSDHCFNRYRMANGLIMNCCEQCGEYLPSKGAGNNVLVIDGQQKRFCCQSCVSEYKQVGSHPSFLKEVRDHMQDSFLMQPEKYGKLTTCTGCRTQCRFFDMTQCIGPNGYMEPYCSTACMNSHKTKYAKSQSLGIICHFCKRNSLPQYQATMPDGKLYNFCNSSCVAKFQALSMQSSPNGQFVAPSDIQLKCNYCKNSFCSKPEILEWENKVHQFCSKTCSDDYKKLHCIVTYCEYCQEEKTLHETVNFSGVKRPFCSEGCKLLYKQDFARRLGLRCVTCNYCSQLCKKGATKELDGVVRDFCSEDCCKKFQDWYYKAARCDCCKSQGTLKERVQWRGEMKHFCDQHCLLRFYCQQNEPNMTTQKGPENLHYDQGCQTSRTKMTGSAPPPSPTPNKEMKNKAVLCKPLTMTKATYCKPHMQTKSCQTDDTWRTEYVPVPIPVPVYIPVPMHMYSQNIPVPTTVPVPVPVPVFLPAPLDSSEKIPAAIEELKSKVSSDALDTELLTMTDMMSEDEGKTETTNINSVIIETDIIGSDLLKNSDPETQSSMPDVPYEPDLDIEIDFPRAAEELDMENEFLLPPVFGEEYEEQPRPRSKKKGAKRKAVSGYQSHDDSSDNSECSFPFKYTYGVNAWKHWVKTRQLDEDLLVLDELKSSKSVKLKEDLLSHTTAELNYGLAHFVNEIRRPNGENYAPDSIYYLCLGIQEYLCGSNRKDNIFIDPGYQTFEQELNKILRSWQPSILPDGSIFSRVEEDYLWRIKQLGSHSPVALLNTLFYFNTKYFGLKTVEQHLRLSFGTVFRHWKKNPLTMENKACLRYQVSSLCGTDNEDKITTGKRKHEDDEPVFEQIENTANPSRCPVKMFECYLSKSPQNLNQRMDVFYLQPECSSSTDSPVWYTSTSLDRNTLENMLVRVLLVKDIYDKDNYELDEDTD
inactive: [1] 0.036 | [2] -0.049 | [3] 0.038 | [4] 0.073 | [5] -0.022 | [6] 0.053 | [7] -0.05 | [8] -0.209 | [9] 0.116 | [10] 0.07

VPS13C (UniProt Q709C8)
inactive: [1] -0.007 | [2] -0.003 | [3] 0.038 | [4] 0.008 | [5] 0.017 | [6] -0.013 | [7] -0.021 | [8] 0.042 | [9] -0.012 | [10] 0.004

UXT isoform 2 (UniProt Q9UBK9)
Chain of UniProt Q9UBK9 (Q9UBK9 whole entry, looked up): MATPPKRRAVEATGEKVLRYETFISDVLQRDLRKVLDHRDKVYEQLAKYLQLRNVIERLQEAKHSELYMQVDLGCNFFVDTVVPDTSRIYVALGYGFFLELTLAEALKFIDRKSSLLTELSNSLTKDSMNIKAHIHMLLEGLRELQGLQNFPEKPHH
inactive: [1] 0.012 | [2] -0.036 | [3] 0.033 | [4] 0.021 | [5] -0.054 | [6] 0.035 | [7] 0.012 | [8] -0.033 | [9] 0.186 | [10] 0.007

XAB2 (UniProt Q9HCS7)
inactive: [1] 0.049 | [2] -0.088 | [3] -0.012 | [4] 0.076 | [5] 0.093 | [6] 0.012 | [7] -0.041 | [8] 0.071 | [9] -0.014 | [10] 0.004

YDJC (UniProt A8MPS7)
inactive: [1] -0.083 | [2] 0.036 | [3] -0.011 | [4] -0.012 | [5] -0.01 | [6] 0.029 | [7] -0.065 | [8] -0.034 | [9] 0.029 | [10] -0.023

VPS16 (UniProt Q9H269)
inactive: [1] 0.059 | [2] 0.026 | [3] 0.048 | [4] 0.024 | [5] -0.03 | [6] 0.048 | [7] -0.075 | [8] 0.03 | [9] 0.023 | [10] 0.025

YLPM1 (UniProt P49750)
inactive: [1] 0.026 | [2] -0.04 | [3] 0.035 | [4] -0.043 | [5] -0.018 | [6] -0.004 | [7] 0.022 | [8] 0.044 | [9] 0.019 | [10] 0.027

USP9X (UniProt Q93008)
inactive: [1] 0.034 | [2] 0.013 | [3] -0.008 | [4] 0.015 | [5] 0.014 | [6] 0.003 | [7] -0.019 | [8] -0.005 | [9] -0.013 | [10] 0.022

ZBTB33 (UniProt Q86T24)
inactive: [1] 0 | [2] 0.012 | [3] 0.101 | [4] 0.062 | [5] 0.144 | [6] -0.025 | [7] -0.101 | [8] -0.053 | [9] 0.068 | [10] -0.042

UQCC2 (UniProt Q9BRT2)
Chain of UniProt Q9BRT2 (Q9BRT2 whole entry, looked up): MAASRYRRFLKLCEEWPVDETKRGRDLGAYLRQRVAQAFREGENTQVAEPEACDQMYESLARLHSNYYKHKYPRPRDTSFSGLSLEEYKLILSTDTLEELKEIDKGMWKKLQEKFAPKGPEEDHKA
inactive: [1] 0.037 | [2] 0.044 | [3] -0.039 | [4] 0.06 | [5] 0.001 | [6] -0.007 | [7] 0 | [8] -0.05 | [9] -0.023 | [10] 0.016
